Measured values taken from PubChem BioAssay.

Assay: binders of probe aFGF2 on microarray, primary screen, stem cell growth factor project, biochemical, small-molecule microarray, fluorescence 635/667 (AID 1067);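 note: measures binding of biotinylated aFGF2 protein to printed compounds on slides; z-score merges feature fluorescence and signal-to-noise across triplicate slides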
Settings: higher = more signal
In the case of `C=C(CCCC)/C(=C/C[C@H](OC(C)=O)c1ccc(CO)o1)c1cc(C(=O)OC)ccc1OC`, the composite z-score is reported as -0.0333.
`CC(C)(C)OC(=O)CC[C@]1(C(=O)NCC(O)CO)N=C(c2ccc(OCCCO)cc2)O[C@H]1c1ccccc1CN=[N+]=[N-]` (some centres undefined) showed a composite z-score of 0.314.
For `COC(=O)[C@@]1(Cc2ccc(OC)cc2)[C@H]2c3cc(C(=O)N(C)C)n(Cc4ccc(OC)c(OC)c4)c3C[C@H]2CN1C(=O)c1ccccc1`, the composite z-score was -0.0824.
Molecule `[N-]=[N+]=NCc1ccccc1C[C@@]1(C(=O)NCc2ccccc2)N=C(c2ccc(OCCCO)cc2)O[C@@H]1c1ccccc1CN=[N+]=[N-]` has a composite z-score of 0.107.
In the case of `[N-]=[N+]=NCc1ccccc1[C@H]1OC(c2ccc(OCCCO)cc2)=N[C@@]1(Cc1ccccc1)C(=O)O`, the composite z-score is reported as -0.0586.
With `NC(=O)NCC#Cc1ccc2c(c1)[C@]1(C(=O)N2)[C@H](C(=O)NC[C@H](O)c2ccccc2)[C@H]2C(=O)O[C@H](c3ccccc3)[C@H](c3ccccc3)N2[C@@H]1c1ccccc1OCCO` the composite z-score was -0.0934.
`C=C(C(=O)CC[C@H](OC(=O)c1cccnc1)c1ccccc1OCCO)C(C)C` gave a composite z-score of -0.133.
`COc1ccc([Si](C)(C)[C@@H]2[C@@H](CCO)O[C@]3(C(=O)N(Cc4ccc(N5C(=O)c6cccc7cccc5c67)cc4)c4ccccc43)[C@H]2C)cc1` gave a composite z-score of -0.0566.
`COc1ccc([Si](C)(C)[C@H]2[C@H](CCO)O[C@@]3(C(=O)N(Cc4ccccc4)c4ccc(N5C(=O)COc6ccccc65)cc43)[C@@H]2C)cc1` gave a composite z-score of -0.0692.
In the case of `O=C1C2C=CC(C(O)c3ccccn3)N(Nc3ccccc3F)C2C(=O)N1c1ccccc1` (centres undefined), the composite z-score is reported as -0.047.
Work on `CN(C)CCCC[C@@H]1NC(=O)[C@@H]2C[C@H](C(=O)NCCCCCN)[C@H](c3ccc(O)cc3)N2C1=O` yielded a composite z-score of -0.043.
`O=C(NCC(O)CO)[C@@]1(Cc2ccccc2)COC(c2ccc(OCCCO)cc2)=N1` (some centres undefined) gave a composite z-score of -0.083.
`CCOC(=O)N1C(c2ccc(OCCCO)cc2)=NC(C(=O)OC)N1C(=O)OCC` (centres undefined) gave a composite z-score of 0.0794.
`CO[C@H]1O[C@H](CO)[C@@H](OC(=O)Nc2cccc(F)c2)[C@H](OC(=O)Nc2ccccc2-c2ccccc2)[C@@H]1OC(=O)Nc1ccccc1-c1ccccc1` gave a composite z-score of 0.111.
With `O=C1OCC=C[C@H]2OC34C=CCN(c5ccc6ccccc6c5)C(=O)[C@H]3N(CCO)C(=O)[C@@H]4[C@@H]12` (some centres undefined) the composite z-score was -0.166.
Molecule `COc1cc2c(cc1O)C(c1ccc(CN3CCCC3)cc1)N(Cc1sc3ccccc3c1Cl)CC2` (centres undefined) has a composite z-score of -0.0687.
Work on `O=C1OCC=C[C@H]2OC34C=CCN(c5ccc(Cl)cc5)C(=O)[C@H]3N(CCCO)C(=O)[C@@H]4[C@@H]12` (some centres undefined) yielded a composite z-score of -0.0847.
In the case of `NC(=O)[C@@]1(CCS(=O)(=O)c2ccccc2)N=C(c2ccc(OCCCO)cc2)O[C@H]1c1ccccc1`, the composite z-score is reported as 0.103.
Molecule `CC(=O)NCCCC[C@@H]1NC(=O)[C@@H]2C[C@H](C(=O)NCc3ccc(F)cc3)[C@H](c3ccc(O)cc3)N2C1=O` has a composite z-score of 0.0377.
Molecule `O=C1OCCC=C[C@H]2OC34C=CCN(c5ccc6ccccc6c5)C(=O)[C@H]3N(CCCCCCO)C(=O)[C@@H]4C12` (some centres undefined) has a composite z-score of -0.143.
With `Cc1ccc(F)cc1S(=O)(=O)N[C@@H]1CCN(Cc2ccc(C(F)(F)F)cc2)C1` the composite z-score was -0.198.
In the case of `CC(C)NC(=O)[C@@]1(c2ccc([N+](=O)[O-])cc2)CC(=O)N(C(C)C)[C@@H]1c1ccc(CO)cc1`, the composite z-score is reported as -0.134.
For `C=CCC(OC(C)=O)[C@@H]1[C@@H](N(Cc2ccc(-c3ccccc3)cc2)C(=O)c2ccc(C)cc2)c2cc(OCCCO)ccc2N1C(=O)c1ccc2ccccc2n1` (some centres undefined), the composite z-score was -0.0434.
`C=CCC(OC(C)=O)[C@@H]1[C@@H](N(Cc2cc3ccccc3o2)C(=O)c2ccc(C)cc2)c2cc(OCCCO)ccc2N1C(=O)c1ccc(-c2ccccc2)cc1` (some centres undefined) showed a composite z-score of 0.0337.
`COCCCNC(=O)[C@@]1(Sc2ccc(C)cc2)CC(=O)N(Cc2ccccc2)[C@@H]1c1ccc(CO)cc1` showed a composite z-score of 0.0431.
For `COc1ccc(C(=O)Nc2cccc(CN3C(=O)[C@@]4(O[C@@H](CCn5cc([C@H](O)c6ccccc6)nn5)[C@H]([Si](C)(C)c5ccc(OC)cc5)[C@H]4C)c4ccccc43)c2)cc1`, the composite z-score was -0.123.
`CN1C(=O)C2C=CC(C(O)c3ccccc3)N(NC(=O)OC(C)(C)C)C2C1=O` (centres undefined) gave a composite z-score of 0.0728.
In the case of `[N-]=[N+]=NCc1ccccc1C[C@]1(C(=O)NCc2ccccc2)COC(c2ccc(OCCCO)cc2)=N1`, the composite z-score is reported as 0.0111.
In the case of `C=CC[C@@]1(C(=O)NCCN2CCOCC2)N=C(c2ccc(OCCCO)cc2)O[C@@H]1c1ccccc1CN=[N+]=[N-]`, the composite z-score is reported as -0.0524.
